Measured potencies and affinities stand elsewhere. Activity calls are given as the source filed them.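 Rule for the calls: active = fitted half-maximal dose no more than twice the top valid tested dose, for compounds that lower signal; inconclusive = fit invalid, or curve flat with activity between -70 and -30; inactive = potency past limit, curve flat within ±30, or signal increasing.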
target: NAD-dependent protein deacylase sirtuin-5, mitochondrial (Homo sapiens) (UniProt Q9NXA8); experiment: blockers of sirtuin-5 peptide desuccinylation – biochemical, fluorescence imaging, cherry-pick, set 6, dose response (AID 720597); conditions: Purified SirT5, succinyl-peptide-AMC/trypsin fluorescence; series mostly up to 15 µM;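 note: lower AMC signal can also come from blocking the trypsin step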
Sequence (Q9NXA8 whole entry, looked up): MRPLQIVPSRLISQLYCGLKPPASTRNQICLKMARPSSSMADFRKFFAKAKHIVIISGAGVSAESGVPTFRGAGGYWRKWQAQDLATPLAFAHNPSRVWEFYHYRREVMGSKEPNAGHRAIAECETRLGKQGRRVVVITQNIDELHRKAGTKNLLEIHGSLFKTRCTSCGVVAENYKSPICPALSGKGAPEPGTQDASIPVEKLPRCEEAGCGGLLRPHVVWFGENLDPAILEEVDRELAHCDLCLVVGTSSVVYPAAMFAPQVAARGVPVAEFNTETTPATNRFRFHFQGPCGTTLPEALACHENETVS

outcome, inactive:
CC(C)CN(C[C@H]1N[C@H](CO)[C@@H]1c1ccccc1)C(=O)C1CCCCC1
O=C(C[C@H]1CC[C@H]2[C@@H](COC[C@@H](O)CN2Cc2cccc(Cl)c2)O1)N1CCCCC1
CCC(=O)N(C)C[C@@H]1[C@@H](c2ccc(-c3ccccc3F)cc2)[C@H](CO)N1C(C)=O
COc1ccc(S(=O)(=O)Nc2ccc3c(c2)C(=O)N([C@H](C)CO)C[C@@H](C)[C@@H](CN(C)Cc2ccc(C(F)(F)F)cc2)OCCCC[C@@H](C)O3)cc1
COc1ccc(S(=O)(=O)N2CCC3(CC2)CN(C(=O)c2cccnc2)[C@@H](CO)c2c3c3ccc(OC)cc3n2C)cc1
COc1ccc(S(=O)(=O)Nc2ccc3c(c2)C(=O)N([C@@H](C)CO)C[C@@H](C)[C@@H](CN(C)S(=O)(=O)c2ccccc2)OCCCC[C@@H](C)O3)cc1
CCCN(C)C[C@@H]1Oc2cc(-c3ccccc3OC)ccc2S(=O)(=O)N([C@H](C)CO)C[C@@H]1C
Cc1ccc(S(=O)(=O)Nc2ccc3c(c2)C(=O)N([C@@H](C)CO)C[C@H](C)[C@@H](CN(C)Cc2ccc(C(F)(F)F)cc2)OCCCC[C@H](C)O3)cc1
C[C@@H]1CN([C@H](C)CO)C(=O)c2cccc(NC(=O)c3ccncc3)c2O[C@H]1CN(C)S(C)(=O)=O
CCCN1C[C@H](C)[C@@H](OC)CN(C)C(=O)c2cc(NS(=O)(=O)c3ccccc3)ccc2OC[C@H]1C
COc1ccc(C#Cc2ccc([C@H]3[C@@H](CO)N4C(=O)CN(C(=O)c5cccnc5)C[C@H]34)cc2)cc1

Source: PubChem BioAssay AID720597 (Broad Institute, 2013)
